An excerpt weighted towards active compounds, which were near 4.1% of everything screened.
MazEF act: activators of E. coli MazEF toxin-antitoxin RNase; activation, % at 20 µM; FAM/BHQ RNA-DNA oligo cleavage fluorescence, 5 h; actives 0.32% (n = 350,000); P0AE70; in the data active means activation above about 50%
Autofluor counter: counter-screen for toxin protease inhibitors: compound fluorescence; compound autofluorescence counterscreen, microsphere flow cytometry; hits give high values; fluorescence intensity (no concentration beside the values); actives 3.1% (n = 360,000); AID 624483; in the data active means fluorescence intensity above about 16000; inconclusive means no clear call, values can overlap the other calls
BoNT A protease: inhibitors of Botulinum neurotoxin A light chain protease; inhibition, % at 10 µM; multiplex microsphere protease substrate cleavage, flow cytometry; AID 588499; actives 0.17% (n = 360,000); further: plate controls were buffer without enzyme for full effect and enzyme alone for no effect
BoNT F protease: BoNT F light chain protease inhibition; Multiplex microsphere protease cleavage assay, flow cytometry; inhibition, % at 10 µM; actives 0.22% (n = 360,000); AID 588497; in the data active means inhibition above about 35%, passing the limit was not always enough; inconclusive means no clear call, values can overlap the other calls; further: plate controls were buffer without enzyme for full effect and enzyme alone for no effect
Anthrax LF prot: anthrax lethal factor protease inhibition. P15917. multiplex microsphere protease cleavage assay, LF. inhibition, % at 10 µM. actives 0.12% (n = 360,000). AID 588501; further: plate controls were buffer without enzyme for full effect and enzyme alone for no effect
Target sequence (P15917 whole entry, looked up): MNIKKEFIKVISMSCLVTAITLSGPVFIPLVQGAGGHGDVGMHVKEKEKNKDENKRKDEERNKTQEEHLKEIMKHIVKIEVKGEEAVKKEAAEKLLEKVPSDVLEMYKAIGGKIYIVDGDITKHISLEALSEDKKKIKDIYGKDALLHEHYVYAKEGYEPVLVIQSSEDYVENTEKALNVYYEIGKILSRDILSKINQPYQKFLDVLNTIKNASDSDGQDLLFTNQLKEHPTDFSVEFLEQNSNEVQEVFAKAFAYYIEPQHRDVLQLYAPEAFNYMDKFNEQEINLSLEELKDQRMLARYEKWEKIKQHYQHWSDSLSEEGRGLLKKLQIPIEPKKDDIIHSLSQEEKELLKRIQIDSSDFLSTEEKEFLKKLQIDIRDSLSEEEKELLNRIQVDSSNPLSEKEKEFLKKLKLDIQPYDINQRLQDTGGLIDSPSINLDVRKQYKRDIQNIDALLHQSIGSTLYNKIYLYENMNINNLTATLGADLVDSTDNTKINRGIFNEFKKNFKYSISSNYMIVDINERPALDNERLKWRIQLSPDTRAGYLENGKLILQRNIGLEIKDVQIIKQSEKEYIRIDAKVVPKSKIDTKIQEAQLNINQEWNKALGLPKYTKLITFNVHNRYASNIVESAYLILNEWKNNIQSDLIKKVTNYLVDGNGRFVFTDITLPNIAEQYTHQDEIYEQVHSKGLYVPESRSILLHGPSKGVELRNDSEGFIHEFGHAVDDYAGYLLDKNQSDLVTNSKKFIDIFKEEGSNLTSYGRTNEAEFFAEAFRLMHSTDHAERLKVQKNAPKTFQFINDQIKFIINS
DUSP3 inh: blocks human VHR1 dual specificity phosphatase | recombinant VHR phosphatase, pNPP absorbance | AID 1654 | inhibition, % at 13.3 µM | P51452 | actives 0.52% (n = 290,000); in the data active means inhibition above about 50%
An asterisk follows results filed as active; ? = inconclusive; · = not tested or not shown; + = active, no number. Unless noted, no stated cut-off is given here; in the data, active means inhibition above about 30%; inconclusive means no clear call, values can overlap the other calls; inactive means below that.

SMILES | MazEF act | Autofluor counter | BoNT A protease | BoNT F protease | Anthrax LF prot | DUSP3 inh
COc1ccc(CN2C(=O)C(CC(=O)NCc3cccs3)CC(C(=O)N(C(C)C)C(C)C)=C2C)cc1 (stereo not drawn) | 5.4 | 3690 | 0.2 | -1.2 | -4.9 | ·
Cc1ccc(-n2nc(C)c3c2OC(N)=C(C#N)C3c2ccc(F)cc2)cc1 (stereo not drawn) | 1.3 | 22457* | -0.3 | -1.2 | 0.9 | 26.7
COc1ccccc1-c1cccc([C@@H]2C[C@H]3[C@H](CON3C)CN2C(C)=O)c1 | 3.5 | 2947 | 0.0 | -10.2 | -3.2 | ·
O=C(CSCC(=O)N1CCOCC1)Nc1nc(-c2ccc3c(c2)OCO3)cs1 | 2.2 | 4559 | 0.7 | -0.6 | 6.6 | 8.7
Cc1nn(-c2ccccc2)c(C)c1/C=N/NC(=O)c1ccccc1O | 6.2 | 3079 | 6.4 | 88.4* | -1.0 | 2.4
COc1ccc(Nc2sc(C(=O)c3ccc(Cl)cc3)c(N)c2C(=O)Nc2ccccc2OC)cc1 | 3.9 | 22771* | -1.8 | -7.2 | -2.9 | 15.6
C=CCn1c(SCC(=O)C(C)(C)C)nnc1-c1ccccn1 | -1.6 | 20695* | -0.3 | -0.4 | -1.5 | 8.8
Cc1nc(NC(=S)NC(=O)c2ccccc2)sc1C(=O)N(C)C | 3.0 | 21936* | 0.7 | 1.3 | -3.3 | 47.5
CCOc1ccc(N/C=C/C(=O)c2ccc(OC)cc2)c([N+](=O)[O-])c1 | 91.2* | 10956 | -1.5 | -5.6 | -0.1 | 21.9
CC(C)CCn1cnc2c(NCc3ccccc3)ncnc21 | 1.3 | 24204* | -2.1 | -4.1 | -1.6 | 11.6
Cc1cc2c(cc1C)[n+](C)cn2CC(O)COCc1ccccc1 (stereo not drawn) | 5.6 | 22173* | 2.8 | 3.9 | -3.3 | -7.9
COc1cccc(-c2cc(C(=O)Nc3c(C)nn(Cc4ccccc4C)c3C)no2)c1 | 2.4 | 19715* | 3.9 | 3.9 | -0.5 | 30.4
CCOC(=O)c1c(NC(=S)Nc2ccc(Cl)cc2)sc2c1CCN(C)C2 | 170.9* | 15220 | 46.5* | 11.3 | 34.1* | 14.1
Cc1cccc(NC(=S)N/N=C/c2ccc([N+](=O)[O-])s2)c1 | 9.5 | 3008 | 87.9* | 19.7 | 52.5* | 28.7
CC(C)CCC(CCN1CCOCC1)c1ccc2c(c1)OCO2 (stereo not drawn) | -3.0 | 20867* | -1.4 | -0.5 | -1.9 | -9.6
CN1CCN(c2ccccc2NC(=O)c2ccc3c(c2)OCCO3)CC1 | 6.8 | 3384 | 1.7 | 11.1 | -7.6 | -11.4
CCOC(=O)c1[nH]c(=O)[nH]c1CSc1nc(C)cc(C)n1 | 1.1 | 4731 | -0.2 | -3.3 | -1.7 | 7.9
CCCCn1nnnc1C(c1ccccc1)N1CCN(c2ccc(C(F)(F)F)cc2[N+](=O)[O-])CC1 (stereo not drawn) | · | 5750 | -0.4 | 3.0 | -0.7 | ·
COc1ccc(-n2ccn(CC(=O)Nc3ccccc3OC)c(=O)c2=O)cc1 | -13.8 | 4444 | -3.2 | -3.8 | 0.1 | 12.8
CC(C)(CO)[C@@H](O)C(=O)NCCC(=O)O | 8.6 | 6006 | -2.4 | -33.8 | -3.5 | ·
CCC(=O)OCC(=O)Nc1cc(C)c(C)cc1[N+](=O)[O-] | -1.4 | 2734 | -0.5 | -5.0 | -1.3 | 50.8*
CC1CCC(NC(=O)c2ccc(COc3ccccc3)o2)CC1 (stereo not drawn) | 5.1 | ? | -1.4 | -7.0 | 1.1 | ·
CCOC(=O)c1c[nH]c2c(C)cc(C)cc2c1=O | 2.2 | 20267* | ? | -1.7 | -1.4 | 30.2
O=C(Cc1cccc(C(F)(F)F)c1)NCc1ccc(Cl)cc1 | -1.6 | 2705 | 0.0 | 0.2 | -0.4 | 1.9
O=C(CSc1nc2cc(Cl)ccc2s1)NCC1CCCO1 (stereo not drawn) | -9.2 | 2787 | 0.4 | -5.2 | 0.1 | ·
SMILES | MazEF act | Autofluor counter | BoNT A protease | BoNT F protease | Anthrax LF prot | DUSP3 inh
CCOC(=O)C1=C(COC(=O)CCNS(=O)(=O)c2ccc(NC(C)=O)cc2)NC(=O)NC1C (stereo not drawn) | 1.6 | 4663 | 1.1 | 1.6 | ? | ·
COc1ccc(NC(=O)CSc2ccc3nnc(-c4ccccn4)n3n2)c(OC)c1 | 2.2 | 4183 | -0.7 | -3.3 | 2.5 | 6.2
CC(C)C(=O)Nc1cccc(C(=O)Nc2ccccc2C(=O)O)c1 | 2.2 | 20875* | -0.4 | -0.8 | -2.3 | 6.5
NS(=O)(=O)c1ccc(NC(=O)c2cc(=O)c3ccccc3o2)cc1 | -1.7 | 3441 | -2.0 | -11.1 | -0.4 | 25.2
Cc1ccc(CNC(=O)c2ccccc2SCC(=O)NCC2CCCCC2)cc1 | 5.1 | 2653 | 0.0 | 5.2 | -1.3 | 53.8*
COc1ccc(-c2c(C)n([O-])c(C)c(-c3ccccc3)[n+]2=O)cc1OC | 3.6 | 21301* | 2.1 | 4.0 | -3.3 | 27.7
CCSc1ccccc1C(=O)NCc1ccco1 | 8.2 | 24013* | -1.5 | -2.9 | -3.0 | -18.5
CCCCC(NC(=O)CCc1c(C)c2cc3c4c(oc3c(C)c2oc1=O)CCCC4)C(=O)O (stereo not drawn) | 4.1 | 3243 | -0.8 | 2.3 | -6.8 | 58.2*
CCN(CC)S(=O)(=O)c1cccc(C(=O)NC2CCCCC2)c1 | 2.3 | 21448* | ? | -0.7 | 1.0 | 3.5
CC(=O)c1ccc(S(=O)(=O)N2CCN(CCOc3ccccc3)CC2)cc1 | 3.7 | 7251 | -1.1 | -12.5 | 3.1 | ·
Cc1ccc(NC(=O)CSc2nc3ncc(Cl)cc3[nH]2)c(C)c1 | -4.1 | 5749 | -0.7 | -5.4 | 1.4 | -2.2
CCCn1c(SCC(=O)Nc2nc3ccccc3s2)nc2c1c(=O)n(C)c(=O)n2C | 66.5* | 3717 | 0.0 | 8.9 | -0.2 | 21.3
Cc1cc(NC(=O)c2cccc(S(=O)(=O)N3CCC(C)CC3)c2)no1 | 8.4 | 5883 | -1.0 | 4.2 | 1.7 | 14.4
COc1cc2c(cc1NC(=O)CSc1ccccn1)oc1ccccc12 | -7.9 | 20567* | ? | -3.4 | -2.9 | 16.7
c1ccc2c(c1)nc(NCc1ccc3c(c1)OCO3)n2CCN1CCOCC1 | 0.8 | 2649 | -0.5 | 1.7 | -0.6 | 9.1
O=C(CN1C(=O)NC2(CCCCC2)C1=O)N1CCN(S(=O)(=O)c2cccc([N+](=O)[O-])c2)CC1 | 10.8 | 4018 | -1.2 | -12.2 | -1.7 | ·
CC(C)C(C(=O)O)N1C(=O)/C(=C/C=C/c2ccco2)SC1=S (stereo not drawn) | -29.8 | 2959 | 0.1 | -6.5 | -8.7 | 51.5*
CC1(C(=O)NCc2ccccc2)CCC(=O)N1C1CC1 (stereo not drawn) | · | 5504 | -1.0 | 1.0 | 7.8 | ·
COCCN(C(=O)COC(=O)C12CC3CC(CC(O)(C3)C1)C2)c1c(N)n(Cc2ccccc2)c(=O)[nH]c1=O | -2.8 | 2923 | 0.2 | 1.4 | 4.3 | ·
CCCCCCC1CC(C)(/C(C)=N/NC(N)=O)OC1=O (stereo not drawn) | -3.2 | 18949* | 5.3 | 6.4 | 2.1 | 14.7
CCc1c(C)sc(NC(=O)c2cc(C)on2)c1C#N | -8.9 | 6711 | 1.8 | 11.2 | -3.5 | 44.7
O=C(O)c1ccccc1NCN1C(=O)C2CC=C(Cl)CC2C1=O (stereo not drawn) | -6.9 | 24033* | -3.5 | -4.4 | -3.6 | 22.4
CCN(CC)C(=O)c1ccc(NC(=O)c2cccc(F)c2)cc1 | 7.1 | 20909* | -0.8 | -2.9 | -4.1 | 4.2
NS(=O)(=O)c1cccc(NC(=O)Cn2cnc3ccccc3c2=O)c1 | 0.3 | 20676* | 3.1 | 2.2 | -3.9 | 18.8
COc1ccc(NS(=O)(=O)c2cccc(C(=O)NNC(=O)c3ccc(Br)o3)c2)cc1 | -4.2 | 6001 | -1.2 | 0.4 | -2.0 | ·
Cc1cc(C)c2nc(SCc3ccc([N+](=O)[O-])cc3)nc(C)c2c1 | -0.4 | 20592* | ? | -1.9 | 0.6 | 23.1
C=CCC(C(=O)OC)(C(=O)OC)c1ccc([N+](=O)[O-])cn1 | -0.3 | 22956* | ? | -2.1 | 2.0 | 51.5*

Compound activity from PubChem.
